# Measurements published in PubChem BioAssay AID1745850 (National Center for Advancing Translational Sciences (NCATS), 2022).
# About 260 (12%) of roughly 2,100 compounds were called active. About 58% were inconclusive and are not listed. This is one part of the list. Unmarked numbers belong to inactive results. Calls follow the shape of the dose curve; as a rule, active = well fitted cell-killing curve with a large enough effect; inconclusive = small, poorly fitted or top-dose-only effect, or effect the other way; inactive = flat fitted curve, though single readings scatter.
# Assay: Viability Counterscreen for Confirmatory qHTS for Inhibitors of ATXN expression; also: nearly all actives have a fitted effect of over 50% in size
# Conditions: HEK-293 ATXN2-luc cells viability, CellTiter-Fluor, 24 h; activity change, negative = cytotoxicity: at the top concentration
# Summary of the method: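 Luminescence read-out (SteadyGlo, 5 min) followed a 30 min Gly-Phe-AFC (25 uM final) viability fluorescence read. ATXN2-luciferase reporter cells were exposed 24 h to a dilution series. Medium-only wells served as the 100% inhibition reference.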
# Potency is read from the fitted curve at half-maximal effect.
Structure (SMILES),"activity change, negative = cytotoxicity",Potency
CCc1cc2c(=O)c(-c3cnn(-c4ccccc4)c3)coc2c(CN2CCOCC2)c1O,-10.7%,
Cc1cc(C)c2c(CC(=O)Nc3ccc(Cl)cn3)coc2c1,-4.58%,
O=C1Nc2c(Br)cc(Br)c3cccc1c23,-20.9% [at 57.5 µM],
CCC(=O)c1ccc(OCC(O)CN(CCc2ccccc2)Cc2ccccc2)cc1 (stereo not drawn),-22.7%,
CCNc1ccc(Br)cc(C(=O)/C=C/c2ccccc2Cl)c1=O,-23.3%,
CC(Sc1nnc2c(n1)[nH]c1ccccc12)C(=O)N(C)C1CCCCC1 (stereo not drawn),,20 µM (active)
Cc1ccc(S(=O)(=O)c2nc(NCc3ccc4c(c3)OCO4)sc2Cl)cc1,-19.2% [at 57.5 µM],
CCCc1cc(C(=O)Nc2ccc(C(=O)c3ccc(C)cc3)cc2)n(C)n1,-29%,
Nc1cccc2c1C(=O)N(C(=O)/C=C/c1cccc(Br)c1)C2=O,2.1% [at 57.5 µM],
Cc1cc(C)c(S(=O)(=O)/N=C2\C=C(Nc3ccc(C(=O)O)cc3)C(=O)c3ccccc32)c(C)c1,,3.16 µM (active)
Cc1cc(NC(c2cccnc2)c2ccc3cccnc3c2O)no1 (stereo not drawn),,8.91 µM (active)
O=C(NC(Nc1ncc(S(=O)(=O)c2ccc([N+](=O)[O-])cc2)s1)(C(F)(F)F)C(F)(F)F)c1ccc(Cl)cc1,,10 µM (active)
CCn1c2ccccc2c2cc(NC(=O)COC(=O)c3cccc(S(=O)(=O)NC)c3)ccc21,-19.4% [at 57.5 µM],
Cc1csc2ncnc(NC3CCN(Cc4ccccc4)CC3)c12,-19.2% [at 57.5 µM],
O=C(CN1CCCc2ccccc21)N/N=C/c1ccccc1O,-21.2%,
O=C(Cc1ccccc1)N/N=C/c1cc(Br)cc(Br)c1O,1.64%,
Cc1ccc(SC2=C(N(C)C)C(=O)c3ccccc3C2=O)cc1,-9.87% [at 57.5 µM],
C=CCN1C=CC(=O)[C@@H](OC(=O)Nc2ccc(Br)cc2)[C@H]1c1ccccc1Br,-15.2%,
O=C(CSc1nc2ncc(Br)cc2[nH]1)Nc1ccccc1-c1ccccc1,-20.4% [at 57.5 µM],
CCc1nc2c(OCc3ccc(Cl)cc3Cl)cccn2c1N(C=O)Cc1ccc(OC)cc1,-19.5%,
COc1ccccc1OCCN1CSC(=S)N(C)C1,,20 µM (active)
CCCCC(=O)NNC(=S)NC(=O)c1ccc(C)cc1,-5.51%,
COc1ccc(C2CC(c3ccccc3Cl)=NN2c2ccc(S(N)(=O)=O)cc2)cc1 (stereo not drawn),1.38% [at 57.5 µM],
Cc1ccc(NC(=O)c2cnc(N3CCN(c4ccccn4)CC3)c3ccccc23)c(Br)c1,,14.1 µM (active)
COc1cc(-c2nnc(SCC(=O)N(Cc3ccccc3)C(C)(C)C)o2)cc(OC)c1OC,-20.5%,

Structure (SMILES),"activity change, negative = cytotoxicity",Potency
Cc1nc(N2CCN(Cc3ccc4c(c3)OCO4)CC2)c2oc3ccccc3c2n1,-27%,
CCc1ccc(-c2nc(CS(=O)CC(=O)NCc3ccco3)c(C)o2)cc1 (stereo not drawn),-6.43%,
Cc1cc(C)c(C(O)c2ncc(-c3cccc4ccccc34)[nH]2)c(C)c1 (stereo not drawn),-7.41%,
Cc1cc(C)c(C(=O)N2CCCC(N3CCN(c4cccc(C(F)(F)F)c4)CC3)C2)o1 (stereo not drawn),-17.7%,
COc1cccc(NC(=O)CSc2nc3ncc(Br)cc3[nH]2)c1,-9.63%,
O=C(Nc1ccc(Cl)cc1)Nc1nc(-c2sccc2Br)cs1,,10 µM (active)
COC(=O)Cc1[nH]n(-c2nc3ccccc3s2)c(=O)c1C(C)=Nc1ccc(C)cc1,-25% [at 57.5 µM],
CCOC(=O)c1ccc(NC(=O)c2nc[nH]c2C(=O)N[C@H](C)c2ccccc2)cc1,1.71%,
Cn1cc(/C=C/c2cc[n+](C)cc2)c2cc(F)ccc21,-9.68% [at 57.5 µM],
N#Cc1ccc(-c2nc3cc(Cl)ccc3c(=O)n2O)cc1,-15.2%,
O=C(Nc1nc(-c2ccc(S(=O)(=O)N3CCOCC3)cc2)cs1)c1ccccc1,-26.6%,
Cc1c(CC(=O)NCCCC(=O)O)c(=O)oc2cc3c(cc12)CCC(C)(C)O3,-20.8% [at 57.5 µM],
CCN(CC)CCn1nc2c3c(cccc3c1=O)-c1ccccc1-2,,14.1 µM (active)
C[C@@H]1CC=C[C@@H]2[C@H]1C(=O)N(Cc1ccccc1)[C@H]2c1ccccc1Br,-29.3% [at 57.5 µM],
COc1ccc(OCCNC(=O)C2(C)CCN2Cc2ccc3ccccc3c2)cc1 (stereo not drawn),-28.2% [at 57.5 µM],
O=C(CP(=O)(c1ccccc1)c1ccccc1)N/N=C/c1cc(Br)cc(Br)c1O,1.93%,
COc1ccc(Cc2nnc(N/N=C/c3ccccc3O)[nH]c2=O)cc1OC,,4.47 µM (active)
CC[C@@H]1C(c2cccc(Cl)c2)=NN(c2ccc(Br)cc2)[C@H]1C(=O)N1CCOC1=O,11.8% [at 57.5 µM],
CCN(CC)S(=O)(=O)c1ccc(N/N=C/c2cc(OC)ccc2O)nc1,-10.2%,
CN(C)C(=O)c1cccc(-c2cnc3c(NC=O)cc(-c4ccc(F)cc4)cn23)c1,-13.3%,
CCOC(=O)C1=CCN(S(=O)(=O)c2ccc(C)cc2)C1c1cccc(Cl)c1 (stereo not drawn),-25.1% [at 57.5 µM],
Cc1cccn2c(Nc3ccccc3)c(-c3ccccn3)nc12,-19% [at 57.5 µM],
O=C(CC1NCCc2ccccc21)Nc1ccc(Cl)cc1 (stereo not drawn),11.4%,
Nc1ccc(Oc2ccccc2-c2ccccc2)cc1,12.7%,
Cc1ccc(NC(=O)c2ccc(-c3nn(C)c(=O)c4ccccc34)cc2)cc1,-27.2% [at 57.5 µM],

Structure (SMILES),"activity change, negative = cytotoxicity",Potency
Cc1ccc(C(=O)N2CCN(c3ccc(NC(=S)NC(=O)c4cccs4)cc3)CC2)cc1,-13.9%,
O=C(/C=C/Nc1ccc(S(=O)(=O)Nc2ncccn2)cc1)c1ccc(Cl)c(Cl)c1,-21.3% [at 57.5 µM],
O=C(COc1ccc(F)cc1)N/N=C/c1cccc2cccnc12,-15.2%,
COc1ccc(C(=O)NC(=S)NNC(=O)c2cnccn2)cc1,-14.6%,
COc1ccc2c(c1)C(SCC(=O)NCCc1ccc(Cl)cc1)CC(C)(C)O2 (stereo not drawn),-8.85%,
NNC(=O)c1sc2cc(C(F)(F)F)cnc2c1-c1cccs1,-22.9% [at 57.5 µM],
COc1cc(/C=C(/C#N)C(=O)NCCc2c[nH]c3ccccc23)ccc1OCc1ccccc1F,,25.1 µM (active)
CCSc1nc2ccccc2n1C(=O)/C=C\c1ccc(OC)c(OC)c1,,7.94 µM (active)
CC(=O)c1cccc(NC(=O)c2cccc3c(-c4cccc(C(N)=O)c4)coc23)c1,,20 µM (active)
COc1ccc(-c2cc(NC=O)c3ncc(-c4cccc(C(=O)NCCN(C)C)c4)n3c2)cc1,-18.6% [at 57.5 µM],
Cc1cc([N+](=O)[O-])nn1Cc1ccc(C(=O)N/N=C/c2ccc(O)cc2O)cc1,,10 µM (active)
C/C(=N\NC(=O)CN1CCCCC1)c1ccccc1O,-9.43%,
Cc1ccc(S(=O)(=O)NCC(=O)N/N=C/c2ccccc2O)cc1,-10.1%,
CCCCSc1nc(C)cc(SCC(=O)N/N=C/c2cccc(OC)c2O)n1,-21.9%,
COc1ccc(/C=C/C(=O)c2ccc([N+](=O)[O-])o2)cc1OC,,8.91 µM (active)
CC1CC2(C)Oc3ccccc3CC2C(C)C1CNCCCN(C)C (stereo not drawn),,25.1 µM (active)
CC(C)Nc1nc(NC(C)C)nc(N(C#N)CCOc2ccc(Cl)cc2Cl)n1,-19.4%,
COc1ccccc1NC(=S)NC(=O)c1ccc(Cn2cc(Br)cn2)cc1,-17.6% [at 57.5 µM],
O=C(CSc1nnnn1-c1ccccc1)Nc1nsc(-c2ccccc2)n1,-13.5% [at 57.5 µM],
COc1ccc(CN(C)C(=O)c2cccc(NC(=O)CC3SC(N4CCCCC4)=NC3=O)c2)c(OC)c1 (stereo not drawn),,35.5 µM (active)
O=C(CCC(=O)Nc1ccc(Br)cc1)N/N=C/c1ccccc1O,-18.6%,
O=C(CCc1ccccc1)NNC(=O)c1cc(Cl)ccc1O,-11.5%,
CCn1c(/C=C/c2ccc([N+](=O)[O-])o2)nc2ccccc2c1=O,,10 µM (active)
COc1ccccc1-c1cc2nc(-c3ccccc3)cc(N3CCN(C(=O)c4ccoc4)CC3)n2n1,,15.8 µM (active)
O=C(Nc1c(Cl)cccc1Cl)Oc1cccc2cccnc12,-28% [at 57.5 µM],

Structure (SMILES),"activity change, negative = cytotoxicity",Potency
O=C(NCc1ccccc1Cl)C1CCCN(C(=O)Nc2ccc(F)cc2)C1 (stereo not drawn),-23% [at 57.5 µM],
Cc1cc2sc3ccc(C#CC4(O)CCCCC4)cc3c(=O)c2cc1C,-17.5% [at 57.5 µM],
COc1cc2[nH]c(=O)n(CCCCCC(=O)N3CC=C(c4ccccc4)CC3)c(=O)c2cc1OC,,3.16 µM (active)
O=C(CCN1C(=O)C2CC=CCC2C1=O)Nc1nc(-c2ccc(F)c(F)c2)cs1 (stereo not drawn),-16.4% [at 57.5 µM],
NS(=O)(=O)c1ccc(CCNC(=O)c2cc(-c3ccccn3)nc3ccc(Br)cc23)cc1,,35.5 µM (active)
O=C(CNC(=O)C1COc2ccccc2O1)N/N=C/c1ccc(O)cc1O (stereo not drawn),-22.9%,
CN(Cc1cnc2nc(N)nc(N)c2n1)c1ccc(C(=O)NC(CCC(=O)O)C(=O)O)c2ccccc12 (stereo not drawn),-30.4% [at 57.5 µM],
COC(=O)c1ccc(N2CCOCC2)c(NC(=O)Nc2cccc(OC)c2)c1,-8.48%,
COc1cc(C)c(C(=O)CC(=O)c2c(C)cc(OC)cc2C)c(C)c1,-4.26%,
Cc1c(C(=O)N2c3ccccc3Sc3ccccc32)cccc1[N+](=O)[O-],-17.9% [at 57.5 µM],
C/C(=N\NC(=O)C(C)n1nc(C)c([N+](=O)[O-])c1C)c1ccccc1O (stereo not drawn),-29.9%,
C[C@@H]1ON(C)[C@H]2C[C@H]3c4[nH]c5ccc(-c6ccc7c(c6)OCO7)cc5c4CCN3C(=O)[C@@H]12,-27.8% [at 57.5 µM],
CC(C)N(Cc1ccccc1)C(=O)/C=C/c1ccccc1[N+](=O)[O-],-23.4% [at 57.5 µM],
O=C(NN=C1CCCC1)c1cc(-c2ccc(F)cc2)nc2ccccc12,-13.9% [at 57.5 µM],
c1ccc2c(c1)c1c(c3ccccc32)CN2CCCC2C1 (stereo not drawn),-16.7% [at 57.5 µM],
C=CCNc1oc(-c2ccc(Cl)cc2)nc1C#N,-6.31% [at 57.5 µM],
NC(Cc1ccc(F)cc1)c1csc(Nc2cc(NCc3ccco3)ncn2)n1 (stereo not drawn),-10.8%,
CC(C)CC(NC(=O)c1ccc(Cl)cc1)C(=O)OCC(=O)c1ccc2c(c1)NC(=O)CO2 (stereo not drawn),,28.2 µM (active)
COc1cc(C(=O)N/N=C(\c2ccccc2)c2ccccn2)cc(OC)c1OC,,2.24 µM (active)
CCOC(=O)/C=C/C(=O)Nc1ccc(Oc2ccccc2)cc1,-17.2%,
FC(F)(F)c1nc(-c2cccs2)ncc1-c1nnnn1-c1ccc(Cl)cc1,,35.5 µM (active)
O=C(N/N=C/c1cc([N+](=O)[O-])ccc1O)c1ccc(COc2ccc3c(c2)CCC3)o1,,11.2 µM (active)
CCCC1CCC(c2ccc(C(=O)NN)cc2)CC1 (stereo not drawn),-2.67%,
